Compound activity from PubChem.
TbPYK inhibitor – blocks Trypanosoma brucei pyruvate kinase. Q57TT1. TbPYK enzyme, Kinase-Glo Plus ATP luminescence, 45 min. Potency, µM (doses to about 76.8 µM), without a hit: top-dose activity, negative = inhibition, actives largely listed as inhibitors. actives 0.12% (n = 410,000). AID 624173; also: % is scaled to controls: 0 for no effect and ±100 for the full control effect; nearly all actives have a fitted effect of over 50% in size
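ADP (130 uM final) triggers the TbPYK reaction after compound addition; incubation is 45 min at room temperature. Kinase-Glo Plus is then added and luminescence imaged. Normalized data are fitted to concentration-effect curves.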
SARS PLP yeast – blocks SARS-CoV papain-like protease in a yeast assay; S. cerevisiae expressing SARS-CoV PLpro, growth rescue; Potency, µM (series often up to 32.9 µM), for inactives: at the top dose activity, positive = growth rescue, most hits filed as activators; actives 0.19% (n = 330,000); AID 485353; calls by dose curve; also: 0% is about no effect; nearly all actives have a fitted effect of over 55% in size
RE007 growth inh – less growth of the S. pombe RE007 Vpr strain. Potency, µM (doses to about 92.2 µM), without a hit: top-dose activity change, negative = less growth, usual class: inhibitors. S. pombe RE007 Vpr strain, BacTiter-Glo ATP luminescence, 24 h. actives 0.21% (n = 360,000); active = well fitted falling curve with a large enough effect; inconclusive = small, poorly fitted or top-dose-only effect; inactive = no such curve, though single readings can be large or run the other way; also: % is scaled to controls: 0 for no effect and ±100 for the full control effect; nearly all actives have a fitted effect of over 50% in size
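Fission yeast RE007 carrying one integrated HIV-1 vpr copy, seeded at OD 0.01 in PMG+AL medium with 23 nL pinned compound. Grown 24 h at 30 degrees; viability read by BacTiter-Glo luminescence after 5 min.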
LmPK inh – LmPK (Leishmania mexicana) enzyme inhibition; Q27686; purified LmPK, Kinase-Glo ATP luminescence, 1 h; Potency, µM (titrated, usually from 57.5 µM), inactives show at the top dose activity change, negative = inhibition, hits mostly inhibitors; actives 0.37% (n = 290,000); AID 1721; also: % is scaled to controls: 0 for no effect and ±100 for the full control effect
Target sequence (Q27686 whole entry, looked up): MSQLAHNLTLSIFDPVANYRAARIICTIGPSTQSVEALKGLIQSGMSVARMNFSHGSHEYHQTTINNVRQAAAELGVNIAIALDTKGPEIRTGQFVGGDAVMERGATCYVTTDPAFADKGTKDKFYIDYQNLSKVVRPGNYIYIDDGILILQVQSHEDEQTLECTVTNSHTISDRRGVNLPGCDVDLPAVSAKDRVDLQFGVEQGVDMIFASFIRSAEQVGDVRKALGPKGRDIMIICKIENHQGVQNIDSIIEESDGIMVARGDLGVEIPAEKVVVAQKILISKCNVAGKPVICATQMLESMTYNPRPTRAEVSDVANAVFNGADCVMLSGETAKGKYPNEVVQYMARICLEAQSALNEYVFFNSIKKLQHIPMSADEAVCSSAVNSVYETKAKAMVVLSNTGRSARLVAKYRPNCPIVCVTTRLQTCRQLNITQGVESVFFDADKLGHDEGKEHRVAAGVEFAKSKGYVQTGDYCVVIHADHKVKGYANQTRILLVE
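In 50 mM imidazole pH 7.2 with 7 mM MgCl2, LmPK (0.1 nM) turned over PEP (0.5 mM) and ADP (0.1 mM) for 1 h at room temperature. Luciferase read-out of ATP.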
FBPA Giardia inh – Giardia lamblia aldolase inhibition; actives 0.71% (n = 290,000); Potency, µM (highest dose often 59.6 µM), for inactives: top-dose activity, negative = inhibition, most hits filed as inhibitors; purified Giardia FBPA; also: % is scaled to controls: 0 for no effect and ±100 for the full control effect; nearly all actives have a fitted effect of over 55% in size
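Giardia FBPA (40 nM reagent) was preincubated 10 min at RT with compound (up to 57.5 uM final), then substrate plus GAPDH/TPI/NAD/arsenate coupling system with diaphorase/resazurin was added; resorufin fluorescence (525/598 nm) was read after 20 min.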
An asterisk follows results filed as active; ? = inconclusive; . = not tested or not shown; ! = a repeat was not active; [ ] = another dose, or the depositor's remark. Sampled rows, rich in hits. Any-hit rate of the full collection: about 1.1%. Unless noted, calls follow the shape of the dose curve; as a rule, active = well fitted curve in the direction sought with a large enough effect; inconclusive = small, poorly fitted or top-dose-only effect, or another doubt; inactive = no such curve, though single readings can be large; an effect the other way counts as inactive or inconclusive. Potency is read from the fitted curve at half-maximal effect.

SMILES	TbPYK inhibitor	SARS PLP yeast	RE007 growth inh	LmPK inh	FBPA Giardia inh
Cc1cc2nc(-c3ccc[nH]c3=O)[nH]c2cc1C	?	-10%	7.1µM*	11µM*	7%
CC[C@@H](C)CN1C(=O)N[C@@H](c2ccccc2)C(C(=O)OC)=C1C	.	.	.	-7%[11.5 µM]	3%[12.9 µM]
CCOC(=O)N1CCN(c2cc(NCCC(=O)O)c3c4c(onc24)-c2ccccc2C3=O)CC1	-15%	-4%	?	16µM*	5.6µM*
CC1(O)CCC2C3CCC4=CC(=O)CCC4(C)C3(F)C(O)CC21C (stereo unspecified)	-3%	.	.	.	.
Cc1cnc(C(=O)Nc2nnc(C)s2)cn1	-2%	5%	-17%	-3%	-5%
S=c1[nH]nc(CCSCc2ccccc2)n1-c1ccccc1	5.6µM*	0%	7%	-7%	5%
Cc1ccc(C)c(N2CCN(c3nc4ccccc4c4nc(-c5cccnc5)nn34)CC2)c1	0%	.	.	.	.
O=C1C2C3C=CC(CNS(=O)(=O)c4ccccc4[N+](=O)[O-])(O3)C2C(=O)N1c1ccccc1 (stereo unspecified)	-20%	-5%	5µM*	4%	-5%
NC(=S)N/N=C/c1cccc(/C=N/NC(N)=S)c1	-10%	0%	-13%	-3%	?
Cc1c2c(c(O)c3c(O)cccc13)C(=O)O[C@H]2C1C(N(C)C)C(O)=C(C(N)=O)C(=O)[C@H]1O (stereo partly specified)	.	.	.	.	10µM*
Cc1ccc(CNC(=O)c2oc3ccc(S(=O)(=O)N4CCCC(C)C4)cc3c2C)cc1 (stereo unspecified)	-4%	.	.	.	.
Fc1ccccc1Nc1nc2ccccc2o1	?	-5%	?	16µM*	3%
CN(c1ncnc2c1c(-c1ccccc1)cn2-c1ccc(F)cc1)C1CCCCC1	6%	.	.	.	.
Cc1ccc(C(=O)Nc2ccc3c(c2)OCO3)cc1	-17%	-19%	-13%	22µM*	?
N=c1n(Cc2ccccc2)c2ccccc2n1CC(O)COc1ccccc1 (stereo unspecified)	7%	22µM*	11%	-3%	0%
Cc1ccc(-n2nnc(-c3nsc(NC(=O)c4ccccc4C)n3)c2C)cc1Cl	-1%	.	.	.	.
CCCCCOc1ccc(C2SC(=O)NC2=O)cc1OCC (stereo unspecified)	-5%	.	.	.	.
CCn1c(SCC(=O)NC2CCCC2)nnc1-c1ccccn1	1%	-1%	-2%	0%	1%
Cc1ccccc1NC(=O)c1onc2c1CCCC2	-17%	-14%	5µM*	13µM*	1%
CC(NC(=O)/C(C#N)=C/c1ccc([N+](=O)[O-])o1)c1ccccc1 (stereo unspecified)	4%	-18%	5µM*	1%	?
COc1ccc(/C=C2/CCCC(CN(C)C)C2=O)cc1 (stereo unspecified)	-11%	.	17%	.	.
CCCn1c(SCC(O)c2cccc(OC)c2)nc2ccccc21 (stereo unspecified)	3%	.	.	.	.
CC(C)c1cnc2c(c1SCc1ccc([N+](=O)[O-])cc1)c(=O)n(C)c(=O)n2C	10µM*	.	.	.	.
Cc1ccc(/C=C/c2nc3ccccc3s2)s1	-2%	-15%	?	28µM*	-11%
S=C(Nc1ccc(Oc2ccccc2)cc1)NC1CCCCC1	-4%	-29%	-21%	2%	21%
SMILES	TbPYK inhibitor	SARS PLP yeast	RE007 growth inh	LmPK inh	FBPA Giardia inh
O=C(O)c1cccnc1SC1CC(=O)N(c2ccccc2)C1=O (stereo unspecified)	1%	-3%	5%	1%	1%
CCN1C(=O)CC(N2CCC(Nc3ccc(OC)cc3)CC2)C1=O (stereo unspecified)	-10%	-2%	-26%	-12%	-19%
CC[C@H](C)[C@H]1O[C@]2(CC[C@@H]1C)C[C@@H]1C[C@@H](C/C=C(\C)[C@H](O[C@@H]3C[C@H](OC)[C@H](O[C@@H]4C[C@H](OC)[C@@H](O)[C@H](C)O4)[C@H](C)O3)[C@@H](C)/C=C/C=C3\CO[C@@H]4[C@H](O)C(C)=C[C@@H](C(=O)O1)[C@]34O)O2	-4%	.	.	.	.
Cc1[nH][nH]c(=O)c1C(c1ccc(-c2cccc(Cl)c2)o1)c1c(C)[nH][nH]c1=O	?	0%	-8%	3%	5µM*
c1ccc2[nH]c(-c3ccc4c(c3)OCO4)nc2c1	?	.	40µM*	.	.
CCn1cc(S(=O)(=O)c2ccc(C)cc2C)c(=O)c2cc(F)c(N3CCCC3)cc21	-5%	.	.	.	.
CC(C)(C)NC[C@@H](O)c1ccc(O)c(CO)n1	-1%	.	.	.	.
Fc1ccc(-n2nnc(-c3nccs3)n2)cc1	-20%	-2%	?	14µM*	3%
Clc1cccc(-c2nnc(CN3CCN(c4ccccn4)CC3)o2)c1	0%	.	.	.	.
CCOc1ccccc1NC(=O)c1c(NCc2cccs2)sc2c1CCCCC2	-14%	.	.	.	.
Nn1c(Cc2cccc3ccccc23)n[nH]c1=S	?	4%	8%	9%	?
COc1ccc(NC(=O)CSc2nc3ccccc3c(=O)n2CCC(=O)NC2CCCCC2)c(OC)c1	-5%	.	.	.	.
O=C(O)/C=C/C(=O)Nc1ccc(C(=O)c2ccccc2)cc1	1%	1%	-2%	7%	6%
CCc1cc(-c2n[nH]c(=S)n2Cc2ccccc2)cs1	?	-1%	-24%	10µM*	9%
Cc1[nH]c2ccccc2c1SCc1n[nH]c(=S)n1C	?	2%	21%	7.9µM*	-11%
COC(=O)c1ccc(NC(=O)CN(c2cccc(C(F)(F)F)c2)S(C)(=O)=O)cc1	6%	.	.	.	.
Cc1ccccc1C(=O)NC(=S)Nc1ccccc1C(=O)O	-7%	0%	28%	0%	-5%
CC12CC3(C)CC(C)(C1)CC(C(=O)NC1=NCCS1)(C2)C3	1%	.	25µM*	.	.
COC(=O)c1sccc1NC(=O)Nc1ccccc1F	?	-10%	-22%	14µM*	-14%
S=c1[nH]nc(-c2ccccc2)n1/N=C/c1cccs1	11µM*	-1%	-13%	?	6%
c1ccc2sc(-c3ccc4c(c3)OCO4)nc2c1	?	-10%	?	10µM*	-1%
CCC(=O)NCc1c(Cl)cccc1-n1cccc1	12%	3%	15%	3%	11%
CCCCOc1ccc(NC(=O)Cn2nnnc2-c2ccccc2F)cc1	-7%	.	.	.	.
Cc1ccc(C(=O)Nc2ccc3c(c2)OCCO3)cc1	-10%	-8%	79%	-20%	-2%
CC(C)OCCCNC(=S)Nc1ccc(S(N)(=O)=O)cc1	?	10%	19%	1%	14µM*
Fc1ccc([C@@H]2Nc3ccccc3[C@@H]3C=CC[C@@H]32)cc1	-27%	.	.	.	.
Cn1nnc(NC(=S)NC(=O)c2ccc3ccccc3c2)n1	-14%	.	-20%	.	.
